An excerpt weighted towards active compounds, which were near 2.5% of everything screened.
ULK1 primary: ULK1 kinase inhibitors, primary screen, biochemical, AlphaScreen | actives 1.9% (n = 30,000) | AlphaScreen Atg13 phosphorylation by ULK1, luminescence | inhibition, % at 5.96 µM; in the data active means inhibition above about 43%
ASK1 primary: ASK1 kinase inhibitors, primary screen, biochemical, AlphaScreen; AID 1159602, 2016; actives 0.99% (n = 22,000); inhibition, % at 7.44 µM; Mitogen-activated protein kinase kinase kinase 5 (Homo sapiens), Q99683; AlphaScreen MKK6 phosphorylation by ASK1, luminescence; in the data active means inhibition above about 35%
Hits are given with their value; - = inactive; . = no result given; ! = not active in a repeat.

SMILES	ULK1 primary	ASK1 primary
COc1ccc2c(c1)CC(C(=O)Nc1cc(F)c(-c3cn[nH]c3C)cc1OCCN(C)C)CO2 (centres undefined)	-	-
CC(C)n1cnc2c(Nc3ccc4c(c3)OCO4)nc(Nc3cnccn3)nc21	49	-
CC(=O)c1cccc(-c2nc(Nc3ccccc3)c3ncn(C(C)C)c3n2)c1	46.2	-
COc1cc2nc(-c3ccc(N4CCOCC4)nc3)nc(Nc3cc(OC)c(OC)c(OC)c3)c2cc1OC	-	-
CC(C)N(CCNC(=O)c1cncc(-c2cccs2)c1)C(C)C	-	-
CC(C)n1cnc2c(Nc3ccccc3)nc(Nc3ccc(-n4ccnc4)cc3)nc21	56.0	-
Cc1ncn(-c2ccc(Nc3ncc4cccc(-c5cccc6c5ccn6C)c4n3)cc2)n1	-	-
COc1cc2nc(NCc3cccnc3)nc(Nc3ccc(N4CCOCC4)cc3)c2cc1OC	-	-
O=C(Nc1ccc(N2CCOCC2)cc1)c1csc(Nc2ccncn2)n1	-	-
COc1ccc(-c2nc(Nc3ccccc3)c3ncn(CCN4CCCC4=O)c3n2)cn1	-	-
c1cncc(CNc2nc(-c3ccc(N4CCOCC4)nc3)nc3nc[nH]c23)c1	59	-
O=C(Cc1cn(-c2ccc(N3CCC(N4CCOCC4)CC3)nn2)c2ccccc12)NCCc1ccc(O)cc1	-	-
c1ccc(CN2CCC(Nc3nc(N4CCOCC4)nc4nc[nH]c34)CC2)cc1	-	-
Cc1ncn(-c2ccc(Nc3ncc4cccc(-c5ccn(C)n5)c4n3)cc2)n1	88.6	-
CCCNC(=O)c1ccc2nc(N3CCOCC3)sc2c1	-	-
CC(C)n1cnc2c(Nc3ccccc3)nc(N3CCOCC3)nc21	-	-
O=C(NCCN1CCOCC1)C1CCN(c2ccc(N3CCC(N4CCOCC4)CC3)nn2)CC1	-	-
Cc1ncn(-c2ccc(Nc3ncc4cccc(-c5ccc(C#N)cc5)c4n3)cc2)n1	-	-
Oc1ccc(CCNc2nc(Nc3ccncc3)nc3nc[nH]c23)cc1	51	-
CC(=O)c1cccc(-c2cc(Nc3ccc(N4CCOCC4)cc3)nc(N)n2)c1	-	-
COc1ccc(CCNc2cc(C)nc(Nc3ccc(N4CCOCC4)cc3)n2)cc1	-	-
CC(C)n1cnc2c(NCc3cccc(C(F)(F)F)c3)nc(Nc3ccc(C(F)(F)F)cc3)nc21	-	-
CCN(CC)C(=O)C1CCCN(c2cccc(C(=O)NCCN3CCOCC3)n2)C1 (centres undefined)	-	-
CNC(=O)c1ccccc1Nc1cc(Nc2ccc(C(=O)N(C)C)cn2)ncc1C(F)(F)F	89	-
c1cncc(Nc2nc(Nc3ccc(N4CCOCC4)cc3)c3ncn(-c4ccsc4)c3n2)c1	49	-
SMILES	ULK1 primary	ASK1 primary
CC(C)n1cnc2c(Nc3ccccc3)nc(N3CCN(c4ccccn4)CC3)nc21	-	-
Cc1cc(N/N=C/c2ccccc2[N+](=O)[O-])nc(-c2ccccc2O)n1	-	.
COc1ccccc1OCc1nc(N(C)CCN(C)C)c2cc(-c3cn[nH]c3)ccc2n1	-	-
COc1ccc(C2CN(Cc3ccccc3)CC2c2nc3ccc(-c4cn[nH]c4)cc3[nH]2)cc1 (centres undefined)	-	-
CC(C)n1cnc2c(Nc3ccccc3)nc(Nc3ccccc3)nc21	-	-
CC(=O)Nc1ccc(NC(=O)c2csc(Nc3ccc(-n4ccnc4)cc3)n2)cc1	-	-
N[C@H]1CCC[C@H](C(=O)Nc2ccc3cnccc3c2)C1	75	-
NS(=O)(=O)c1ccc(Nc2nccc(-c3cc(Cl)ccc3Cl)n2)cc1	-	-
FC(F)(F)c1ccc(Cn2cnc3c(NC4CCN(Cc5ccccc5)CC4)nc(Nc4ccccc4)nc32)cc1	-	-
c1cc(-n2cnc3c(Nc4ccc(N5CCOCC5)cc4)nc(Nc4ccc(N5CCOCC5)cc4)nc32)cs1	-	-
O=C(Nc1ccc(N2CCOCC2)cc1)c1csc(Nc2ncccn2)n1	53	-
Nc1nc(Nc2ccc(N3CCOCC3)cc2)nc2c1ncn2Cc1ccc(C(F)(F)F)cc1	-	-
Cc1ccc(S(=O)(=O)N2CCC(C(=O)NC3CCCCC3)CC2)cc1Cl	-	.
Nc1cc(Cl)c(S(=O)(=O)Cl)cc1S(=O)(=O)Cl	-	.
c1cn(-c2ccc(Nc3nc(Nc4ccc(N5CCOCC5)cc4)c4ncn(-c5ccsc5)c4n3)cc2)cn1	46	-
CC(C)n1cnc2c(NCc3nc4ccccc4[nH]3)nc(Nc3ccc4ncccc4c3)nc21	45.1	-
CN(C)c1cccc(Nc2nc(NCCO)c3ncn(Cc4ccc(C(F)(F)F)cc4)c3n2)c1	54	-
O=c1c(O)c(-c2ccc(O)c(O)c2)oc2cc(O)cc(O)c12	46.1	.
N[C@@H](Cc1ccc(Br)cc1)C(=O)N1CCC(c2nc(-c3ccncc3)no2)CC1	72	-
NCC(O)c1ccc(O)c(O)c1 (centres undefined)	80	.
Cc1cnc(-c2ccc(N3CCOCC3)nc2)nc1Nc1ccc(N2CCOCC2)cc1	52	-
Cc1ccc(-c2ncn(-c3ccc(Nc4ncc5cccc(-c6nccs6)c5n4)cc3)n2)cn1	-	-
COc1cc(Nc2ccnc(-c3ccc(N4CCOCC4)nc3)n2)cc(OC)c1OC	74	-
CC(C)n1cnc2c(Nc3ccc4c(c3)OCO4)nc(Nc3ccccc3)nc21	-	-
Cc1ncn(-c2ccc(Nc3nccc(-c4cc(F)cc(-c5ccnn5C)c4)n3)cc2)n1	-	-
SMILES	ULK1 primary	ASK1 primary
N[C@@H]1CC[C@H](C(=O)Nc2ccc3cnccc3c2)C1	-	-
O=C(NCCN1CCOCC1)c1cccc(Nc2ccc3ncccc3c2)n1	-	-
COc1ccc2c(c1)CC(c1nc3c(N(C)CCN(C)C)cc(-c4cn[nH]c4)cc3c(=O)[nH]1)CO2 (centres undefined)	-	-
CNC(=O)c1ccccc1Nc1cc(Nc2ccc(C(=O)N(C)C)cc2C)ncc1C(F)(F)F	78	-
N[C@H]1CCC[C@H](C(=O)Nc2cccc3c(=O)[nH]cnc23)C1	53	-
c1cc(-n2cnc(N3CCOCC3)n2)ccc1Nc1ncc2cc(-c3cn[nH]c3)ccc2n1	-	-
CN(C)c1cccc(Nc2nc(NC3CCN(Cc4ccccc4)CC3)c3ncn(Cc4ccc(C(F)(F)F)cc4)c3n2)c1	44	-
Cc1ccc(-c2cccc3cnc(Nc4cccc(C(=O)NC5CC5)c4)nc23)cn1	59	-
COc1ccc(-c2ccc(C(=O)NCCO)s2)cc1	-	-
Nc1nc(Nc2ccccc2)cc(Nc2ccccc2)n1	-	-
CCN(CC)C(=O)C1CCCN(c2cccc(C(=O)Nc3ccc(N4CCOCC4)cc3)n2)C1 (centres undefined)	52	-
Cc1ncn(-c2ccc(Nc3ncc4cccc(-c5ccnn5C)c4n3)cc2)n1	51.7	-
Cc1nc2ccc(-c3ccnc(Nc4cccc(C(=O)N5CCCC5)c4)n3)cc2c(=O)n1C	-	-
Cc1cnc(Nc2ccc(-n3ccnc3)cc2)nc1NCCc1ccc(O)cc1	-	-
CC(=O)c1cccc(-c2nccc(Nc3ccc(N4CCOCC4)cc3)n2)c1	-	-
COc1cc(Nc2nc(Nc3cccnc3)ncc2C)cc(OC)c1OC	-	-
Cc1cnc(Nc2ccc3ncccc3c2)nc1NCCc1ccc(O)cc1	51	-
COc1ccc(-c2ncc(C)c(Nc3ccccc3)n2)cn1	-	-
N/C(=N\N=C\c1cccc([N+](=O)[O-])c1)SC1CC(=O)N(c2cccc(C(=O)O)c2)C1=O (centres undefined)	-	.
Nc1cccc(-c2cc(C(=O)NCc3ccccc3)ccn2)c1	-	-
COc1cc(Nc2nc(-c3ccc(N4CCOCC4)nc3)ncc2C)cc(OC)c1OC	89	-
CCN(CC)c1nc(NCCN2CCOCC2)nc(Nc2ccc(N3CCOCC3)cc2)n1	-	-
